Here are results for 17 compounds from PubChem BioAssay (NCI).

The structures appear in SMILES notation. Compounds without any hit were thinned out: in the full panel of roughly 83,000, 20% have a hit.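 In brief: 96-well plates, 48 h treatment, single concentration, percent growth endpoint.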 Values without a mark were called inactive. Calls of active or inactive are those of the source. Rule for the calls: active = growth percent below 10; inactive = the rest.

Common to all, as to experiment: NCI-60 one-dose screen, 48 h (100 = growth as untreated, 0 = no growth, -100 = all killed)
Settings in all cases: 10 µM unless noted

Assay [1] has as its system T-47D breast.
In assay [2] the test system is BT-549 breast.
The subject of assay [3] is SW-620 colon.
Assay [4] relates to MCF7 breast.
Assay [5] deals with HCT-116 colon.
Assay [6] deals with HCC-2998 colon.
Assay [7] deals with KM12 colon.
In assay [8] the test system is MDA-MB-435 melanoma.

In the case of `CCOC(=O)c1nn(C2CCCCO2)c2ccc(NC(=O)CN3CCOCC3)cc12` (stereo unspecified), the growth in assay [1] is 98.9%; in assay [2], 101%; in assay [3] it was 104%; in assay [4] it was 97.3%; in assay [5] it was 90.5%; in assay [6], 109%. Further, the growth in assay [7] is 105%.
Consider `O=[N+]([O-])c1cccc(N=NNc2cccc([N+](=O)[O-])c2)c1`, for which the growth is 76.3% in assay [1]; 101% in assay [2]; 91.7% in assay [3]; 65.3% in assay [4]; 114% in assay [5]; 104% in assay [6]. In assay [7], the growth is 95.2%.
In the case of `O=C1CN(Cc2ccc(C(=O)NO)cc2)C(=O)[C@@H](Cc2ccccc2)N1`, the growth in assay [1] was 93.2%; in assay [2] it was 101%; in assay [3], 102%; in assay [4], 96%; in assay [5], 97.2%; in assay [6], 109%. For the same compound, in assay [7], the growth was 104%.
Take `N=C(N)c1ccc(-c2ccc(-c3ccc(-c4cccs4)s3)s2)cc1F`: the growth in assay [1] was 87.7%; in assay [2], 99.3%; in assay [3], 91.5%; in assay [4], 64.9%; in assay [5] it was 83.6%; in assay [6] it was 69%. In addition, in assay [7], the growth was 100%.
`C=C1C(=O)O[C@H]2[C@H]1CC/C(COC(=O)NCc1ccc(Cn3c(=O)sn(-c4ccc(Cl)cc4)c3=O)cc1)=C\CC[C@@]1(C)O[C@@H]21`: the growth is 47.5% in assay [1]; 66.1% in assay [2]; 6.67% (active) in assay [3]; 33.1% in assay [4]; 22.1% in assay [5]; 107% in assay [6].
Regarding `C=CCCCCOc1ccccc1-c1cnc(OCCCCC=C)n1C`, the growth was 61.9% in assay [1]; 96.8% in assay [2]; 30.8% in assay [3]; 42.2% in assay [4]; 61% in assay [5]; 61.1% in assay [6]. The growth in assay [7] is 38.4%.
With `O=S(=O)(NCCCNc1nccc(-c2c(-c3cccc(F)c3)nc3occn23)n1)c1cccc2ccccc12`, the growth in assay [1] was 4.4% (active); in assay [2], 45%; in assay [8] it was 15.7%; in assay [5], 23.4%; in assay [6], 2.75% (active); in assay [7], 15.7%.
As for `COc1ccc(NCc2cn(-c3ccc(C(=O)O)cc3)nc2-c2ccc(C(=O)O)cc2)cc1C(F)(F)F`, the growth in assay [1] is 92.7%; in assay [2], 98%; in assay [3], 97.2%; in assay [4] it was 96.1%; in assay [5], 104%; in assay [6], 104%. Besides, the growth in assay [7] was 102%.
Turning to `CC[C@]12C=CCN3CC[C@@]4(c5ccc(OC)cc5N(C)[C@H]4[C@@](O)(C(=O)OC)[C@@H]1OC(=O)CCC(=O)O[C@H]1CC[C@H]4[C@@H]5CCC6=CC(=O)CC[C@@H]6[C@H]5CC[C@]14C)[C@@H]32`, the growth was 21.6% [100 µM] in assay [1]; -8.65% [100 µM] (active) in assay [2]; 11.1% [100 µM] in assay [3]; 11.7% [100 µM] in assay [4]; 3.76% [100 µM] (active) in assay [5]; 3.12% [100 µM] (active) in assay [6]. In assay [7], the growth was 6.43% [100 µM] (active).
Take `CCOC(=O)c1c[nH]n2c(=S)ncnc12`: the growth in assay [1] is 98.7%; in assay [2], 108%; in assay [3], 112%; in assay [4], 96.3%; in assay [5], 101%; in assay [6], 112%. The growth in assay [7] was 99.9%.
Regarding `O=C(O)CC1CCCCC1c1ccccc1` (stereo unspecified), the growth in assay [1] is 104%; in assay [2], 96%; in assay [8], 115%; in assay [5], 98.4%; in assay [6] it was 106%; in assay [7], 110%.
Take `O=C(Nc1cccc2cccnc12)c1cc(C(=O)c2ccc(Cl)cc2)n2ccc(-c3ccncc3)cc12`: the growth is 95.7% in assay [1]; 93.9% in assay [2]; 90.6% in assay [3]; 98.3% in assay [4]; 101% in assay [5]; 113% in assay [6]. Moreover, the growth in assay [7] was 108%.
Consider `COc1ccc(/C=C(/C(=O)c2ccc(Cl)cc2)C(=O)C(F)(F)F)cc1`, for which the growth in assay [1] is 90.3%; in assay [2] it was 111%; in assay [3], 101%; in assay [4], 77.2%; in assay [5], 101%; in assay [6], 93.4%. For the same compound, the growth in assay [7] was 91.6%.
Regarding `C#CCC(C(=O)OCC)C(=O)OCC`, the growth in assay [1] is 114%; in assay [8], 97.8%; in assay [3], 106%; in assay [4] it was 98%; in assay [5], 105%; in assay [6], 101%. For the same compound, the growth in assay [7] was 106%.
As for `COC(=O)C(=Cc1ccccc1[N+](=O)[O-])C(=O)OC`, the growth in assay [1] was 22.6%; in assay [8], 15.5%; in assay [3], 34.7%; in assay [4] it was 15.4%; in assay [5], 6.83% (active); in assay [6], 55.2%. For the same compound, in assay [7], the growth is 15.7%.
Take `CS(=O)(=O)c1cccnn1`: the growth in assay [1] was 95.2%; in assay [8], 104%; in assay [3] it was 95.5%; in assay [4], 94%; in assay [5], 96.5%; in assay [6], 110%. Also, the growth in assay [7] was 106%.
Consider `C[C@@H](NC(=O)[C@@H](CC(=O)N1CCC(N2CCCCC2)CC1)N1C(=O)[C@@H](N2C(=O)OC[C@@H]2c2ccccc2)[C@H]1/C=C/c1cccc(Cl)c1)c1ccccc1`, for which the growth in assay [1] was 29.9%; in assay [8], 1.09% (active); in assay [3], 66.3%; in assay [4], 20.8%; in assay [5], 53.7%; in assay [6], 28.5%. Moreover, in assay [7], the growth was 71.3%.
